Experimental data from PubChem BioAssay AID1159580 (chemical genetic matrix, 2015).
In all, about 5,500 compounds went through this assay and about 2,000 (36%) were called active. About 18% were inconclusive and are not listed. No stated cut-off is given here; in the data, active means normalized growth mostly below about 0.91 (no sharp cut-off); inconclusive means no clear call, values can overlap the other calls; inactive means mostly above about 0.92. This is one part of the list.

Test: chemical genetic growth profiling, strain panel (AID 1159580);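 further: tested at 20 µM; growth read once vehicle control cultures reached saturation at 30 °C; 1 = growth at the plate median or of vehicle wells; lower values mean less growth of the strain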
Details: growth OD

Measured: normalized growth

Cc1cc(C)c2c(-n3cccc3)c(C(=O)c3ccc(Cl)cc3)sc2n1
inactive: S. cerevisiae deletion strains, locus YAL013W, strain DEP1, active compounds read low 0.996 | S. cerevisiae deletion strains, locus YBR229C, strain ROT2, active compounds read low 1.01 | S. cerevisiae deletion strains, locus YCL061C, strain MRC1, active compounds read low 1 | S. cerevisiae deletion strains, locus YDL101C, strain DUN1, active compounds read low 0.979 | S. cerevisiae deletion strains, locus YDR150W, strain NUM1, active compounds read low 0.9 | S. cerevisiae deletion strains, locus YEL061C, strain CIN8, active compounds read low 1 | S. cerevisiae deletion strains, locus YGR078C, strain PAC10, active compounds read low 1.01 | S. cerevisiae deletion strains, locus YGR229C, strain SMI1, active compounds read low 0.99 | S. cerevisiae deletion strains, locus YHR030C, strain SLT2, active compounds read low 0.884 | S. cerevisiae deletion strains, locus YHR087W, strain rtc3, active compounds read low 0.98 | S. cerevisiae deletion strains, locus YJL187C, strain SWE1, active compounds read low 1.01 | S. cerevisiae deletion strains, locus YJR043C, strain POL32, active compounds read low 1.01 | S. cerevisiae deletion strains, locus YJR075W, strain HOC1, active compounds read low 0.987 | S. cerevisiae deletion strains, locus YLR039C, strain RIC1, active compounds read low 0.903 | S. cerevisiae deletion strains, locus YLR058C, strain SHM2 (second series), active compounds read low 1.01 | S. cerevisiae deletion strains, locus YLR085C, strain ARP6, active compounds read low 0.961 | S. cerevisiae deletion strains, locus YLR262C, strain YPT6, active compounds read low 0.95 | S. cerevisiae deletion strains, locus YML094W, strain GIM5, active compounds read low 0.935 | S. cerevisiae deletion strains, locus YMR219W, strain ESC1, active compounds read low 1.01 | S. cerevisiae deletion strains, locus YMR263W, strain SAP30, active compounds read low 0.997 | S. cerevisiae deletion strains, locus YMR307W, strain GAS1, active compounds read low 0.891 | S. cerevisiae deletion strains, locus YNL153C, strain GIM3, active compounds read low 0.984 | S. cerevisiae deletion strains, locus YNL298W, strain CLA4 (second series), active compounds read low 0.984 | S. cerevisiae deletion strains, locus YNL322C, strain KRE1, active compounds read low 0.997 | S. cerevisiae deletion strains, locus YNR030W, strain Alg12, active compounds read low 0.95 | S. cerevisiae deletion strains, locus YPL055C, strain LGE1, active compounds read low 0.957 | S. cerevisiae deletion strains, locus YPL241C, strain CIN2, active compounds read low 1 | S. cerevisiae deletion strains, locus YPR135W, strain CTF4, active compounds read low 0.893 | S. cerevisiae strains, strain wild type, active compounds read low 0.986
